According to PubChem BioAssay (Tox21):
Several values for one entry are separate records, joined by “and”; a condition that tells them apart may be missing. Equal entries are not always repeated. Inconclusive results are not listed. Some compounds were tested as several samples or in several runs, with calls that do not always agree. Activity calls are given as the source filed them. Calls follow the shape of the dose curve; as a rule, active = well fitted inhibition curve with a large enough effect in the repeat runs; inconclusive = weak or mixed curves; inactive = no such curve, though single readings can be large or run the other way.

target: Androgen receptor (Homo sapiens) (UniProt P10275); experiment: qHTS assay to identify small molecule antagonists of the androgen receptor (AR) signaling pathway using the MDA cell line in the presence of 0.5 nM R1881 (AID 1259243); settings: MDA-kb2 MMTV-luciferase, R1881 0.5 nM, 16 h; series mostly up to 92.4 µM; activity, negative = inhibition: at the top concentration
Sequence (P10275 whole entry, looked up): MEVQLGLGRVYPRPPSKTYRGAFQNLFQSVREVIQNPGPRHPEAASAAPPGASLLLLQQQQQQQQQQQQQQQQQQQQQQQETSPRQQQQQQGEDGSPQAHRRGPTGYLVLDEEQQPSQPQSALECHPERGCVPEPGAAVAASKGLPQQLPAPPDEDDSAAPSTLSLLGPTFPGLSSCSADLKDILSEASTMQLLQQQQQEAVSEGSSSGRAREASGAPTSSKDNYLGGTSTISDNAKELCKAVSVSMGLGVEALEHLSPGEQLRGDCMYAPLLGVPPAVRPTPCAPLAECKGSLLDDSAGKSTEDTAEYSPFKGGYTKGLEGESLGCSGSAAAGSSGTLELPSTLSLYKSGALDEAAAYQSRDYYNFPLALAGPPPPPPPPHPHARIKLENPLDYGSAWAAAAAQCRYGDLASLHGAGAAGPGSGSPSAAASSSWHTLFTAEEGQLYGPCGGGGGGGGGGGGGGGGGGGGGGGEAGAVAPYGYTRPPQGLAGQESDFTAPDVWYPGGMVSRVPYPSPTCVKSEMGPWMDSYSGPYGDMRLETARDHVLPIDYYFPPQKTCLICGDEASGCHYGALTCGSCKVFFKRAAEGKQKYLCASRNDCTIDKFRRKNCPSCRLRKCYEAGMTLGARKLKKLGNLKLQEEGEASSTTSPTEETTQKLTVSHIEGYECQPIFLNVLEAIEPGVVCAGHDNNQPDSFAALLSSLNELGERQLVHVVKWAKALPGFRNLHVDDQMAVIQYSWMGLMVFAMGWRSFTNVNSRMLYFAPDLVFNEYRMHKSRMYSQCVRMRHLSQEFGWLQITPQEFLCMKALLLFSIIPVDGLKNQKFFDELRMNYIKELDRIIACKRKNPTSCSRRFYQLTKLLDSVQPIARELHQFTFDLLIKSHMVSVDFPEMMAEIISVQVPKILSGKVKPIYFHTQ
In short: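 Cells: MDA-kb2 (MMTV-luc). Stimulus: 0.5 nM R1881. Time: 16 hr, 37C, no CO2. Detection: ONE-Glo luminescence after 30 min at RT.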
% is scaled to controls: 0 for no effect and ±100 for the full control effect.
Also: nearly all actives have a fitted effect of over 50% in size.

Structure (SMILES) | activity, negative = inhibition
CC(C)(C)NCC(O)c1cc(Cl)c(N)c(C(F)(F)F)c1 (stereo not given) | 12.6% [at 42.5 µM] (inactive)
CC1(C)[C@H](C(=O)O[C@H](C#N)c2cccc(Oc3ccccc3)c2)[C@@H]1C=C(Br)Br | -20.4% (inactive)
Cc1cnc(C2=NC(C)(C(C)C)C(=O)N2)c(C(=O)O)c1 (stereo not given) | 13.6% (inactive)
O=C(N[C@H]1CN2CCC1CC2)c1ccc2c(c1)OCCO2 | 4.66% (inactive)
CCOP(=S)(S)OCC | 4.69% (inactive)
CC(CC(C(N)=O)(c1ccccc1)c1ccccc1)N(C)C (stereo not given) | 10.7% [at 42.5 µM] (inactive)

target: Estrogen receptor (Homo sapiens) (UniProt P03372); experiment: qHTS assay to identify small molecule antagonists of the estrogen receptor alpha (ER-alpha) signaling pathway using the BG1 cell line in the presence of 0.1 nM 17-beta-estradiol (AID 1259244); settings: VM7Luc4E2 (BG1) ERE-luciferase, antagonist mode, 0.1 nM E2, 22 h; series mostly up to 92.4 µM; activity change, negative = inhibition: at the top concentration; also: potency is read from the fitted curve at half-maximal effect
Sequence (P03372 whole entry, looked up): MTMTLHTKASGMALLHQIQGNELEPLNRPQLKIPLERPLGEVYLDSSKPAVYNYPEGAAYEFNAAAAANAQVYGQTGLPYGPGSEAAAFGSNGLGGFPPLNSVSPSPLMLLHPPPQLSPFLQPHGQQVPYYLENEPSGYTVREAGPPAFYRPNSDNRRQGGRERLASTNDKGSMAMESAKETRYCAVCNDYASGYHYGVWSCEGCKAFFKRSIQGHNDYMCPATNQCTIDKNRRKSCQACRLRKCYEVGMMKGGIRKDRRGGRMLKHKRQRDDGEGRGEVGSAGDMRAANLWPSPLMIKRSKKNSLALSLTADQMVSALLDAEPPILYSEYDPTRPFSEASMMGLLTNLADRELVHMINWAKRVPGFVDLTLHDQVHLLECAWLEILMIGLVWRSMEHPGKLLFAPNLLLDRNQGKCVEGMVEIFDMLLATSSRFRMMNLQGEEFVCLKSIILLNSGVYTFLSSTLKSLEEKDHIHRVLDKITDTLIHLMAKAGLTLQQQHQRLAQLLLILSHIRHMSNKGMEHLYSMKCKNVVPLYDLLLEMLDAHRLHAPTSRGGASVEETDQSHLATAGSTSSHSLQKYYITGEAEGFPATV
In short: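 Seeding of stripped-serum-adapted VM7Luc4E2 cells, 24 h attachment, compound transfer, then 0.1 nM final 17beta-estradiol; after 22 h incubation, ONE-Glo reagent and luminescence reading.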

Structure (SMILES) | activity change, negative = inhibition | Potency
CC(O)CN1CCN(CC(=O)[O-])CCN(CC(=O)[O-])CCN(CC(=O)[O-])CC1.[Gd+3] (stereo not given) | 1.06% [at 42.5 µM] (inactive) | –
CCCCCCCCn1sccc1=O | – | 30.7 µM (active)
C1CS1 | -11.2% (inactive) | –
CN(C)c1ccc(N=O)cc1 | – | 43.4 µM (active) and inactive
CC(C)(C)NCC(O)c1cc(Cl)c(N)c(C(F)(F)F)c1 (stereo not given) | 2.32% [at 42.5 µM] (inactive) | –
CN1CC[C@]23c4c5ccc(O)c4O[C@H]2[C@@H](O)CC[C@H]3[C@H]1C5 | 12.9% (inactive) | –
C[C@H]1O[C@H](OC2[C@@H](O)[C@@H](O)C(O)[C@H](O)[C@H]2O)[C@@H](N)C[C@@H]1N=C(N)C(=O)O (stereo not given in full) | -0.182% (inactive) | –
CC(C)c1ccc(OP(=O)(Oc2ccc(C(C)C)cc2)Oc2ccc(C(C)C)cc2)cc1 | – | inactive
CCOP(=O)(O)C(N)=O | -2.02% (inactive) | –
SCc1ccccc1 | 25.4% (inactive) | –
CCCCNC(=O)OCC#CI | – | 12.1 µM (active) and 48.6 µM (active)
Cc1cnc(C2=NC(C)(C(C)C)C(=O)N2)c(C(=O)O)c1 (stereo not given) | -1.33% (inactive) | –
O=C1NC(=O)C(=O)C(=O)N1 | -5.73% (inactive) | –
CCOP(=S)(S)OCC | -0.256% (inactive) | –
